Results as given in PubChem BioAssay (NCATS).
Results filed as inconclusive are left out. Active and inactive are the calls of the source. The call rests on the fitted dose curve; in most records, active means well fitted curve in the direction sought with a large enough effect; inconclusive means small, poorly fitted or top-dose-only effect, or another doubt; inactive means no such curve, though single readings can be large; an effect the other way counts as inactive or inconclusive.

Legend:
[1] = molecular target: Metallo-beta-lactamase type 2 (Klebsiella pneumoniae) (UniProt C7C422); experiment: qHTS to identify inhibitors of the New Delhi Metallo-beta-lactamase (NDM): assay validation screen against the NCATS LOPAC Collection (AID 1794843); details: NDM-1 enzyme, nitrocefin hydrolysis, absorbance 485 nm; series mostly up to 38.4 µM;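 further: nitrocefin turnover by NDM-1 measured as 485 nm absorbance at plateau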
Sequence of Metallo-beta-lactamase type 2 (Klebsiella pneumoniae) (C7C422 whole entry, looked up): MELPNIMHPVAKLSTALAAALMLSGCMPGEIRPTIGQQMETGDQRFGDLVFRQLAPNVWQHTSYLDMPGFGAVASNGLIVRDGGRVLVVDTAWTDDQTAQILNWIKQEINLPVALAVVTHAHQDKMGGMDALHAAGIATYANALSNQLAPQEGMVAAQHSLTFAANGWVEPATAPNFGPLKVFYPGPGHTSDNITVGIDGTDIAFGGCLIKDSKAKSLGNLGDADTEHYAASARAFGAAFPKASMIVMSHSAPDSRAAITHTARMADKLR
Method in brief: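 NDM-1 at 2 nM final in 50 mM HEPES pH 7.0, 1 uM ZnSO4, 0.01% Tween20, preincubated with LOPAC compounds pinned in DMSO; 50 uM nitrocefin (stock) added. Hydrolysis read as absorbance at 485 nm in the plateau phase.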

[2] = molecular target: Glutathione peroxidase 1 (Homo sapiens) (UniProt P07203); experiment: Primary qHTS Assay for Inhibitors of Recombinant Selenoprotein Glutathione Peroxidase 1 (GPX1) (AID 1845191); details: recombinant GPX1, GR-coupled NADPH fluorescence, 15 min; series mostly up to 48.8 µM; further: nearly all actives have a fitted effect of over 65% in size
Sequence of Glutathione peroxidase 1 (Homo sapiens) (P07203 whole entry, looked up): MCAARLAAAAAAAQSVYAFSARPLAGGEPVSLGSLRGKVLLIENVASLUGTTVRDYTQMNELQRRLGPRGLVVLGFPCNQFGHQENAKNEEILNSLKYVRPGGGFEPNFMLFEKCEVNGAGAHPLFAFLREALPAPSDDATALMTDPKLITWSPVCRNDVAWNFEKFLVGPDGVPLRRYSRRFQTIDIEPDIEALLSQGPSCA
Method in brief: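 Recombinant GPX1 (10 nM final) was preincubated with compound for 30 min at room temperature, then reacted with 1 mM GSH, 0.5 mM CHP, 0.5 mM NADPH and 100 nM glutathione reductase; NADPH fluorescence (340/450 nm) was read at 0 and 15 min.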

[3] = molecular target: Phospholipid hydroperoxide glutathione peroxidase GPX4 (Homo sapiens) (UniProt P36969); experiment: Primary qHTS Assay for Inhibitors of Recombinant Selenoprotein Glutathione Peroxidase 4 (GPX4) (AID 1845192); details: recombinant GPX4, GR-coupled NADPH fluorescence, 15 min; series mostly up to 50 µM; further: nearly all actives have a fitted effect of over 65% in size
Sequence of Phospholipid hydroperoxide glutathione peroxidase GPX4 (Homo sapiens) (P36969 whole entry, looked up): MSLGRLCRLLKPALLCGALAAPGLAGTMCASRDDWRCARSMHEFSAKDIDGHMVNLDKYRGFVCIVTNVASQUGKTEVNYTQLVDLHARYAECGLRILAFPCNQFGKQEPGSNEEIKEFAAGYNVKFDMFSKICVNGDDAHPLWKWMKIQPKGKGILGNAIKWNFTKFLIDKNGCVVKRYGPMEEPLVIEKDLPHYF
Method in brief: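 GR-coupled readout: 100 nM GR, 1 mM GSH, 0.5 mM NADPH; NADPH fluorescence (ex 340/em 450 nm) read at t=0 and after 15 min RT. GPX4 200 nM, preincubated 30 min with compound; substrate 0.5 mM CHP.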

Measured: Potency

c1ccc2c(c1)[I+]c1ccccc1-2
inactive: all assays above

COc1ccc2[nH]cc(CCN)c2c1
inactive: all assays above

O=C(NC1CN2CCC1CC2)c1cc2ccoc2cn1 (stereo not drawn)
inactive: all assays above

CCCN(CCC)C1CCc2cccc(O)c2C1 (stereo not drawn)
inactive: all assays above

C#CCN[C@H](C)Cc1ccccc1
inactive: all assays above

CCCC[N+]1(C)C2CC(OC(=O)[C@H](CO)c3ccccc3)CC1C1OC12 (stereo partly drawn)
inactive: all assays above
